We go through one sequence from PMC7862700, “An all-to-all approach to the identification of sequence-specific readers for epigenetic DNA modifications on cytosine”.

What all share (test): DAPPL (digital affinity profiling via proximity ligation, sequencing); 10 mM Tris-HCl pH 7.5, 50 mM NaCl, 1 mM DTT, 4% glycerol, room temperature, 30 min; GST-TFs on glutathione beads, 16-mer random dsDNA library, 0.1% formaldehyde crosslink after washing; high values mean tight binding
Assay [1] concerns the target T1, FEV (Homo sapiens, UniProt Q99581 1-238).
T1 sequence: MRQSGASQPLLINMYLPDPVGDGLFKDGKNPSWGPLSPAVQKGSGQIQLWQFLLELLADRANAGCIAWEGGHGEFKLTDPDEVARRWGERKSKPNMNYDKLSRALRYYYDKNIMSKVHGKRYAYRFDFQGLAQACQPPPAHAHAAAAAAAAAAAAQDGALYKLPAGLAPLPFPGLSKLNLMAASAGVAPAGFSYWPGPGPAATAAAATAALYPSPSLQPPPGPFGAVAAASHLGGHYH
Conditions: protein: recombinant; tags: N-terminal GST; dsDNA, one strand shown. In short, it runs like this:
(§1)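 A tag-only sample was pooled with DNA-barcoded human transcription factors that had been expressed in yeast as GST fusions and captured on glutathione beads. The pools were incubated for 30 min at room temperature with 200 nmole of a random double-stranded 16-mer DNA library in Tris/NaCl/DTT/glycerol buffer, then washed, crosslinked with 0.1% formaldehyde, proximity-ligated (BsaI/T4 ligase, 1 h, 37 °C), PCR-amplified and sequenced on an Illumina NextSeq500. Binding signal is each hexamer's read frequency for a factor divided by its frequency for the tag-only sample.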

The target of assay [2] is ETV5 (Homo sapiens, UniProt P41161 1-510). The note with it: protein: recombinant; tags: N-terminal GST; dsDNA, one strand shown. In short, it runs like this: as §1
ETV5, sequence (P41161 whole entry): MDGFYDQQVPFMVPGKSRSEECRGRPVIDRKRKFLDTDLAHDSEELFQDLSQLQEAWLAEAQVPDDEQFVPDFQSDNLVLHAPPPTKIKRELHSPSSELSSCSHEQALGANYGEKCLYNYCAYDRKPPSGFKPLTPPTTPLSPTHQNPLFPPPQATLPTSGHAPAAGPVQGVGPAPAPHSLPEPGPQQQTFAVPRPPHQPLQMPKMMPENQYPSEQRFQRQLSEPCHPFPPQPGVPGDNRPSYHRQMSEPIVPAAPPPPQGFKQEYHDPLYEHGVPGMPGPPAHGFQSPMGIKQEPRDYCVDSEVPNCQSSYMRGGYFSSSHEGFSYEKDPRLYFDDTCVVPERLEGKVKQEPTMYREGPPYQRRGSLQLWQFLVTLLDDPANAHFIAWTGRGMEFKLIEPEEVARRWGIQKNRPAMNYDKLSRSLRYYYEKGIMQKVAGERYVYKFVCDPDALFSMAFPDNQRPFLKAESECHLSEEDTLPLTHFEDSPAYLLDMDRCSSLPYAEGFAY
The target of assay [3] is HSF1 (Homo sapiens, UniProt Q00613 1-529). Conditions: protein: recombinant; tags: N-terminal GST; chain copies: 3; dsDNA, one strand shown. In short, it runs like this: as §1
HSF1, sequence (Q00613 whole entry): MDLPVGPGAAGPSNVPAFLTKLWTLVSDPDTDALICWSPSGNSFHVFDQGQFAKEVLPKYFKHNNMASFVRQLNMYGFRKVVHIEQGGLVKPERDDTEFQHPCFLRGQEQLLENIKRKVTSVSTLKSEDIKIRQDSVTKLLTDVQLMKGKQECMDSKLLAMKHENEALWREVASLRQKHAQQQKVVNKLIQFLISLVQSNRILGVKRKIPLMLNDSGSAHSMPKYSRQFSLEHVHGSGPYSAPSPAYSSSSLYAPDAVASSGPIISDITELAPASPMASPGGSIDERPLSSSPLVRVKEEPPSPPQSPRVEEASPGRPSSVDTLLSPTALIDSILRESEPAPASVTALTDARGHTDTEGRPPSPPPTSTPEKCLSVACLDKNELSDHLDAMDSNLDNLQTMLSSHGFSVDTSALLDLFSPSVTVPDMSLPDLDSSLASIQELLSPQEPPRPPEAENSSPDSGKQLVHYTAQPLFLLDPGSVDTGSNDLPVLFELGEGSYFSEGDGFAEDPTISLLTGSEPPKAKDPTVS
In assay [4] the target is T2, SPIC (Homo sapiens, UniProt Q8N5J4 1-248).
T2 sequence: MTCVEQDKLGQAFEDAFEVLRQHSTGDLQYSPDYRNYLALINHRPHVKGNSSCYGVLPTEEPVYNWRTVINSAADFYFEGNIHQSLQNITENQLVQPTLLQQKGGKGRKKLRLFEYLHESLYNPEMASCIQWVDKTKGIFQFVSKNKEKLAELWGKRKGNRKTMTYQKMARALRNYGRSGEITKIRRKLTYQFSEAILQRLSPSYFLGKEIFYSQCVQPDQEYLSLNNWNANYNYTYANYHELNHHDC
The note with it: protein: recombinant; tags: N-terminal GST; dsDNA, one strand shown. The method, boiled down: as §1

Assay [5] concerns the target ELF4 (Homo sapiens, UniProt Q99607 1-663). The note with it: protein: recombinant; tags: N-terminal GST; dsDNA, one strand shown. The method, boiled down: as §1
Assay [6] deals with T3, ELK4 (Homo sapiens, UniProt P28324-2 1-405).
T3 sequence: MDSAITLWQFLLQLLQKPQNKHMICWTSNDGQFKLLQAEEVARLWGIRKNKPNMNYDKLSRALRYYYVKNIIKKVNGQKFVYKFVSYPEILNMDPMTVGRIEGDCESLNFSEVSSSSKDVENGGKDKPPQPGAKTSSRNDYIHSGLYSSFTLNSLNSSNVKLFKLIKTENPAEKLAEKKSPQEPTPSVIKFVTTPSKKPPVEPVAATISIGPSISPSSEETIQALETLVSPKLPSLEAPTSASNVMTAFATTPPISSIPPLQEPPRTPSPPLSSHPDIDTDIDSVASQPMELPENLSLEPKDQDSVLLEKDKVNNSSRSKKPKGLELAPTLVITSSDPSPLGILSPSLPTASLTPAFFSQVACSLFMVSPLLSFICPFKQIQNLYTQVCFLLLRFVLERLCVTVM
Conditions: protein: recombinant; tags: N-terminal GST; dsDNA, one strand shown. In short, it runs like this: as §1

Assay [7] has as its target T4, ETV2 (Homo sapiens, UniProt O00321 1-342).
T4 sequence: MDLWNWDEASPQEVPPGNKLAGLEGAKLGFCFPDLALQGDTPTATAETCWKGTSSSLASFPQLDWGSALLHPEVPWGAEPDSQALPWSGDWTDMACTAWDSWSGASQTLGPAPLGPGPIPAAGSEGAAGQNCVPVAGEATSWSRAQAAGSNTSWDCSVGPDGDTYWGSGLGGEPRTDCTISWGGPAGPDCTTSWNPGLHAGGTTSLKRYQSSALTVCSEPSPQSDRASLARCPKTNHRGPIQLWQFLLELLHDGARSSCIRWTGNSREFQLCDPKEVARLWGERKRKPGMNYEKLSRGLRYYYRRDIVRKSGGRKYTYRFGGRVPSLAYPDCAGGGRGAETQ
The note with it: protein: recombinant; tags: N-terminal GST; dsDNA, one strand shown. The method, boiled down:
as §1

Assay [8] addresses T5, ELF3 (Homo sapiens, UniProt P78545 1-371).
T5 sequence: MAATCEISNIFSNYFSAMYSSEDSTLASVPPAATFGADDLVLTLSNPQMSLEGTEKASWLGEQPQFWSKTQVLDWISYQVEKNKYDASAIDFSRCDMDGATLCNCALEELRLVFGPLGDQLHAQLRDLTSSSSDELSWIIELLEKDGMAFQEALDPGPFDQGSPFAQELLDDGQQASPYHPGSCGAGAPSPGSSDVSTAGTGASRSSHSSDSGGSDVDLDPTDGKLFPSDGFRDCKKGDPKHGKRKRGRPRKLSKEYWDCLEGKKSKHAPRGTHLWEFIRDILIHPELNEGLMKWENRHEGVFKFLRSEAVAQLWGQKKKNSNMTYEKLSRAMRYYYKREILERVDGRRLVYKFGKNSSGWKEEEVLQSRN
The note with it: protein: recombinant; tags: N-terminal GST; dsDNA, one strand shown. In short, it runs like this:
as §1

Assay [9] deals with CRX (Homo sapiens, UniProt O43186 1-299). Conditions: protein: recombinant; tags: N-terminal GST; dsDNA, one strand shown. In short, it runs like this:
as §1

Assay [10] addresses ETV1 (Homo sapiens, UniProt P50549 1-477). Conditions: protein: recombinant; tags: N-terminal GST; dsDNA, one strand shown. The method, boiled down:
as §1

Assay [11] has as its target T6, ERF (Homo sapiens, UniProt P50548 1-548).
T6 sequence: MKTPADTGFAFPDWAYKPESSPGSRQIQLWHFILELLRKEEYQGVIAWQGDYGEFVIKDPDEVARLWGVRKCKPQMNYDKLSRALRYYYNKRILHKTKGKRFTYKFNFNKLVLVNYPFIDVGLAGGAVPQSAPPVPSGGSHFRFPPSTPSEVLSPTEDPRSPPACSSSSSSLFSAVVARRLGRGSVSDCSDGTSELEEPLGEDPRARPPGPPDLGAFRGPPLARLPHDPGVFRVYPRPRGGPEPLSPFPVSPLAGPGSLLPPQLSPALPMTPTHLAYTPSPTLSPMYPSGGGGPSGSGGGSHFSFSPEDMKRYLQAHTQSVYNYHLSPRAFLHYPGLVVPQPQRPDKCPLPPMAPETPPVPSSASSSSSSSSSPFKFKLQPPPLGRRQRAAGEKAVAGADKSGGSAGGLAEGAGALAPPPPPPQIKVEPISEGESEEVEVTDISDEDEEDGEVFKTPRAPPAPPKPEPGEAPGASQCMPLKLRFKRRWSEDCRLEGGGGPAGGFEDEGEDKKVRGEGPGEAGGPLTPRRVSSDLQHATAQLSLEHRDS
The note with it: protein: recombinant; tags: N-terminal GST; dsDNA, one strand shown. In short, it runs like this:
as §1

For assay [12], the target named is T7, ETV3L (Homo sapiens, UniProt Q6ZN32 1-361).
T7 sequence: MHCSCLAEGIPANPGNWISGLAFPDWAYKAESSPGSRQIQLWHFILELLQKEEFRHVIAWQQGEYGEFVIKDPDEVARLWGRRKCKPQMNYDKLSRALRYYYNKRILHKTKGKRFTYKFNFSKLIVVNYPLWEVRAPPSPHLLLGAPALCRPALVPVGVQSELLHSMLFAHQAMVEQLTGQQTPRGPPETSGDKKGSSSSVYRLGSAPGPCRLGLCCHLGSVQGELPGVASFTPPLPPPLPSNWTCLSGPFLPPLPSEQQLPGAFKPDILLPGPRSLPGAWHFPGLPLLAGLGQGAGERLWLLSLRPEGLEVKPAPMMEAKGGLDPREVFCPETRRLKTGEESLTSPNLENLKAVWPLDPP
Conditions: protein: recombinant; tags: N-terminal GST; dsDNA, one strand shown. The method, boiled down: as §1

Assay [13] deals with T8, ETS2 (Homo sapiens, UniProt P15036 1-469).
T8 sequence: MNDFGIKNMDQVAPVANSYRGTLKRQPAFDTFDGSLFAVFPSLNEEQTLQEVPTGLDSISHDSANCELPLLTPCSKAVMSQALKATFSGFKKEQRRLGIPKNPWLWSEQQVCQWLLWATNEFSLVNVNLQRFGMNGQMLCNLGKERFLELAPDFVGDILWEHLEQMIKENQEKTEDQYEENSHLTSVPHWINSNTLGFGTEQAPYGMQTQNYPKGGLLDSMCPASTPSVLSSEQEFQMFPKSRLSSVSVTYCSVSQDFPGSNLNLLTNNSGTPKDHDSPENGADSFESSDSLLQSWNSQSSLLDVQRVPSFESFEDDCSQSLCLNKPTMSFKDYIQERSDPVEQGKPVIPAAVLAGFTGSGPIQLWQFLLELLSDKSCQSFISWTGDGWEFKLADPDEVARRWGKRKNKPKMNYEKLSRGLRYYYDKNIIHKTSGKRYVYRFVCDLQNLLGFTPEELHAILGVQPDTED
The note with it: protein: recombinant; tags: N-terminal GST; dsDNA, one strand shown. The method, boiled down: as §1

The target in assay [14] is T9, SPDEF (Homo sapiens, UniProt O95238 1-335).
T9 sequence: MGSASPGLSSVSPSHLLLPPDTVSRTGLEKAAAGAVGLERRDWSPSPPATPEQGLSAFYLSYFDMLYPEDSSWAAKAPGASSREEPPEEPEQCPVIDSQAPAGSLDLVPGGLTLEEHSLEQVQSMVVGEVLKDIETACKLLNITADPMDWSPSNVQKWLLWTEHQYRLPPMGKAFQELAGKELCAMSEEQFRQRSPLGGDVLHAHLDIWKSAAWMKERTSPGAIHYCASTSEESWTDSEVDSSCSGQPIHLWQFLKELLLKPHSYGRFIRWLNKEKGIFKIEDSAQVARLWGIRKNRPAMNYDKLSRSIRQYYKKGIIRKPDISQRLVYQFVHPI
The note with it: protein: recombinant; tags: N-terminal GST; dsDNA, one strand shown. The method, boiled down:
as §1

The target in assay [15] is T10, ETV7 (Homo sapiens, UniProt Q9Y603 1-341).
T10 sequence: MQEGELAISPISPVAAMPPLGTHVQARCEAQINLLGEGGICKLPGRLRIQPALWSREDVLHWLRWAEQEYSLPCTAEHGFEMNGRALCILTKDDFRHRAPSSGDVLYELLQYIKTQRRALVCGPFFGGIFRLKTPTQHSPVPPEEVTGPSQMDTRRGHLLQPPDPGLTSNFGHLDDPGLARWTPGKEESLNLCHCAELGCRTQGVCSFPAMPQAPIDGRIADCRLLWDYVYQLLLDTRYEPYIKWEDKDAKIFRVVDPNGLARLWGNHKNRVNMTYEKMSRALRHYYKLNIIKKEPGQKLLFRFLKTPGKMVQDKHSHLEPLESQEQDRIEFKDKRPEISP
Conditions: protein: recombinant; tags: N-terminal GST; dsDNA, one strand shown. In short, it runs like this: as §1

Assay [16] addresses T11, ELF5 (Homo sapiens, UniProt Q9UKW6-2 1-255).
T11 sequence: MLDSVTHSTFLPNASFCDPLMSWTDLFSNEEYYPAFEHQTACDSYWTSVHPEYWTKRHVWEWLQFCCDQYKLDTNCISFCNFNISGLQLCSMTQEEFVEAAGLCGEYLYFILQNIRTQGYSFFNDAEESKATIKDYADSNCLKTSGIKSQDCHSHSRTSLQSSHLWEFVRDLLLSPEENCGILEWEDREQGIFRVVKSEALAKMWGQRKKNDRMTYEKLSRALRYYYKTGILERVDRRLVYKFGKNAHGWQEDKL
Conditions: protein: recombinant; tags: N-terminal GST; dsDNA, one strand shown. In short, it runs like this: as §1

Assay [17] has as its target T12, ETV3 (Homo sapiens, UniProt P41162-2 1-143).
T12 sequence: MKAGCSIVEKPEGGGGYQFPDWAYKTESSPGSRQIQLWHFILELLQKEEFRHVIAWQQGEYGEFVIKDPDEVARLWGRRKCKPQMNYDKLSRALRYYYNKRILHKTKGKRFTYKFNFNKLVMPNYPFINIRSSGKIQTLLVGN
Conditions: protein: recombinant; tags: N-terminal GST; dsDNA, one strand shown. The method, boiled down:
as §1

Assay [18] concerns the target ETV6 (Homo sapiens, UniProt P41212 1-452). Conditions: protein: recombinant; tags: N-terminal GST; dsDNA, one strand shown. In short, it runs like this:
as §1

ETV1, sequence (P50549 whole entry): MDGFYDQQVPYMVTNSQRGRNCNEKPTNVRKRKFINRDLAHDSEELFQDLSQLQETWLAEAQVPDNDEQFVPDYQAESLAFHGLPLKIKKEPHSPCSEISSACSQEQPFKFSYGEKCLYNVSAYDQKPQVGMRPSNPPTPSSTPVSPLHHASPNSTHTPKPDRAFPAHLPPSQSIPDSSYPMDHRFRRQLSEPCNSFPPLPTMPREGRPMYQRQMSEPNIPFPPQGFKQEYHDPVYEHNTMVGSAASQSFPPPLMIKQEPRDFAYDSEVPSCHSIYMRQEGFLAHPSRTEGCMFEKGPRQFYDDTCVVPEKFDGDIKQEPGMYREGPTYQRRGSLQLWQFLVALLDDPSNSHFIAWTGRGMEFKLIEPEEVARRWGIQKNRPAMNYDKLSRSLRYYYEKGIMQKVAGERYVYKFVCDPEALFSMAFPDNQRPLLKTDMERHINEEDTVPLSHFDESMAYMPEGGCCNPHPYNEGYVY
CRX, sequence (O43186 whole entry): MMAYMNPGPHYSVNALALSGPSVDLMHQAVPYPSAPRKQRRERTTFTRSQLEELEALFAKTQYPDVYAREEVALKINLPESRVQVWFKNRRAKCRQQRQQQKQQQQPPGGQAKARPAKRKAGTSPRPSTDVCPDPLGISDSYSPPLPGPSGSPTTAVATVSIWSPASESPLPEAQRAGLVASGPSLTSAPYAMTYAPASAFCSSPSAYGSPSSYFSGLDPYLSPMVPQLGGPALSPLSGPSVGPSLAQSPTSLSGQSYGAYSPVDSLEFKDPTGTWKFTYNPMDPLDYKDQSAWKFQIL
ETV6, sequence (P41212 whole entry): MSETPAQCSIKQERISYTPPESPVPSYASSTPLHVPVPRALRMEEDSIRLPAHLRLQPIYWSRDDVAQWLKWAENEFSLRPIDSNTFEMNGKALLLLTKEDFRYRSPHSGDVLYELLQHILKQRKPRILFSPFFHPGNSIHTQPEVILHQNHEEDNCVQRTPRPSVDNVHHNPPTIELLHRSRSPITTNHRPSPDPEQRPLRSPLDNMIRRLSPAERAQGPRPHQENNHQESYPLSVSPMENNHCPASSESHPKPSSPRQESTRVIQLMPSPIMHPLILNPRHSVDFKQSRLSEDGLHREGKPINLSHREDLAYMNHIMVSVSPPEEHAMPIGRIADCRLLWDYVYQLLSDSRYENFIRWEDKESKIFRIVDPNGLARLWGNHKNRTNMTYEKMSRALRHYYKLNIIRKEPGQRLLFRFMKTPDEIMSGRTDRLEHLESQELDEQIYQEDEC
ELF4, sequence (Q99607 whole entry): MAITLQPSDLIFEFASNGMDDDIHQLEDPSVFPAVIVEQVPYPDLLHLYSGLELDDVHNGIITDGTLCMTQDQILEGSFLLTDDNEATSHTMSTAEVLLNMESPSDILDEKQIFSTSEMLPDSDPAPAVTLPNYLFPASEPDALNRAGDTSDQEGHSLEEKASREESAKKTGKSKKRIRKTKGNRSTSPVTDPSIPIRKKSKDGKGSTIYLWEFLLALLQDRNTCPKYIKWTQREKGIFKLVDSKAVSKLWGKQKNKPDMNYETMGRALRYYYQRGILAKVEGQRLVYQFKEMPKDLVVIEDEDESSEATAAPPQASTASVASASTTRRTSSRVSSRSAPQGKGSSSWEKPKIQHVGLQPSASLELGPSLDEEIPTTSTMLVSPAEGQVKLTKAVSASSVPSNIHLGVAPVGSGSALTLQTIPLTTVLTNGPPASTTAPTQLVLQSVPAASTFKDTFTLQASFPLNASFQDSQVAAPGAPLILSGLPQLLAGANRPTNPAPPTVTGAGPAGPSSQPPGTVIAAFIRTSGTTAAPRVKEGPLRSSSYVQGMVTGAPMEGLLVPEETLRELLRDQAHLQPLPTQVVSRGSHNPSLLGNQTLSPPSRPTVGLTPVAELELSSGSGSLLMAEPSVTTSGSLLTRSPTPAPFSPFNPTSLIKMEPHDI

Consider TAACAT, for which the binding signal was 1.32 fold enrichment (6-mer frequency, TF over GST control) in assay [1]; 1.36 fold enrichment (6-mer frequency, TF over GST control) in [2]; 1.29 fold enrichment (6-mer frequency, TF over GST control) in assay [3]; 1.46 fold enrichment (6-mer frequency, TF over GST control) in assay [4]; 1.37 fold enrichment (6-mer frequency, TF over GST control) in assay [5]; 1.29 fold enrichment (6-mer frequency, TF over GST control) in assay [6]. Further, the binding signal in assay [7] is 1.39 fold enrichment (6-mer frequency, TF over GST control); in [8], 1.5 fold enrichment (6-mer frequency, TF over GST control); in [9] it was 1.57 fold enrichment (6-mer frequency, TF over GST control); in [10], 1.37 fold enrichment (6-mer frequency, TF over GST control); in assay [11], 1.33 fold enrichment (6-mer frequency, TF over GST control); in assay [12], 1.32 fold enrichment (6-mer frequency, TF over GST control). For the same sequence, the binding signal in [13] is 1.28 fold enrichment (6-mer frequency, TF over GST control); in assay [14] it was 1.34 fold enrichment (6-mer frequency, TF over GST control); in assay [15], 1.3 fold enrichment (6-mer frequency, TF over GST control); in assay [16], 1.35 fold enrichment (6-mer frequency, TF over GST control); in [17], 1.26 fold enrichment (6-mer frequency, TF over GST control); in assay [18], 1.4 fold enrichment (6-mer frequency, TF over GST control).
